Screening results from PubChem.
aSyn yeast inh: rescues yeast growth from alpha-synuclein toxicity; Yeast expressing alpha-synuclein, growth rescue, BacTiter-Glo, 24 h; Potency, µM (top dose mostly 46.1 µM), for inactives: at the highest dose growth rescue (activation), most hits filed as activators; 370,000 tested, 0.14% active; AID 652106; note: % of control where 0% means no effect; nearly all actives have a fitted effect of over 65% in size
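Screening used galactose-induced yeast with toxic alpha-synuclein levels, exposed to compound for 24 hr at 30 deg C. Cell growth, read with BacTiter-Glo luminescence, gave the measured signal.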
Abeta yeast res: A-beta toxicity reversal in yeast. yeast expressing A-beta42, growth rescue, OD600, 48 h; response scale: 0% DMSO, 100% iron-clioquinol control. AID 1347071. Potency, µM (highest dose often 46.1 µM), usual class: activators. 410,000 tested, 0.063% active; note: nearly all actives have a fitted effect of over 55% in size
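Yeast growth medium received pinned compounds, then yeast cells expressing toxic A-beta were added; plates incubated at 30 C for 48 hr. Growth read as absorbance at 600 nm, normalized to DMSO and equimolar FeCl3 plus clioquinol controls.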
FUS suppressor: FUS proteinopathy suppression in yeast; S. cerevisiae FUS-expressing, growth rescue, OD600, 24 h; Potency, µM (highest dose often 76.6 µM), hits mostly activators; 390,000 tested, 0.24% active; AID 1347120;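 note: plate controls were DMSO vehicle for no effect and reference control for full effect; nearly all actives have a fitted effect of over 55% in size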
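Absorbance at 600 nm, taken 24hr after compound addition, measured rescue of FUS-yeast growth at 30C. Induction used 2% galactose with seeding at OD 0.005. Controls: CP55940 from 92uM final, DMSO only.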
TDP-43 yeast inh: TDP-43 toxicity inhibition in yeast; 410,000 tested, 1.8% active; TDP-43 expressing yeast growth rescue, BacTiter-Glo, 24 h; Potency, µM (series often up to 46.1 µM), for the others: top-dose growth rescue (activation), hits mostly activators; note: % of control where 0% means no effect; nearly all actives have a fitted effect of over 50% in size
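Readout is BacTiter-Glo luminescence of cell growth, so inhibitors register as activators. TDP-43-expressing yeast at OD600=0.02 in galactose medium, after raffinose pregrowth to mid-log, were incubated with compound for 24 hr at 30 deg C.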
The depositor's hits bear a star; i = inactive; ? = inconclusive; nt = no result shown; ! = repeats disagree; [ ] = another dose, or the depositor's remark. Shown are actives, neighbours in structure and some others; about 2.1% of the full set was active somewhere. Calls come from the whole dose curve; as a rule, active = well fitted curve in the direction sought with a large enough effect; inconclusive = small, poorly fitted or top-dose-only effect, or another doubt; inactive = no such curve, though single readings can be large; an effect the other way counts as inactive or inconclusive. Potency is the fitted concentration of half-maximal effect.

SMILES | aSyn yeast inh | Abeta yeast res | FUS suppressor | TDP-43 yeast inh
COc1cccc(/C=C/C(=O)Nc2ccccc2N2CCOCC2)c1 | -18.5% | i | i | 22.4µM*
Cc1ccc(CNC(=O)OC(C)(C)C)c(/C=C/S(=O)(=O)NC2CCCC2)c1 | nt | nt | i | nt
CC(C)Oc1ccc(CNC(=O)C2CCN(C(=O)N3CCOc4ccc(Cl)cc43)CC2)cc1 | nt | i | i | 8.5%
O=[N+]([O-])c1ccc2c(c1)/C(=C/c1ccc(C=S)cc1)C=C2 | 0.8% | nt | nt | nt
O=C(CCCOC(=O)c1ccc(O)cc1O)c1ccc(F)cc1 | -1.6% | i | i | 16.2%
Cc1ccc(C(=O)c2cc3c(cc2[N+](=O)[O-])OCCO3)cc1 | -7.1% | i | i | 12.6µM*
CN1CCN2c3ccccc3CC3(C(=O)OC(C)(C)OC3=O)C2C1 (stereo unspecified) | -7.2% | nt | nt | nt
O=C(Nc1ccc(Cl)c(C(F)(F)F)c1)C(=O)N1CCCCC1 | 9.7% | i | nt | 17.8µM*
CN(C)c1ccc2c(=O)c3ccccc3oc2n1 | ? | i | i | 15.8µM*
CN(C)c1ccnc2sc(C(=O)NCc3ccccc3)c(N)c12 | 12.6µM* | i | i | ?
NC(Cc1ccc(Cl)cc1)c1csc(NC(=O)NCC2CCCCC2)n1 (stereo unspecified) | -42.8% | i | 25.1µM* | ?
CCCCNC(=O)c1nn(C)c2c1CSc1ccccc1-2 | nt | i | i | 35.5µM*
CCOC(=O)N1CCN(c2c(-c3ccc(C(C)C)cc3)c(=O)c2=O)CC1 | -0.4% | i | i | 20µM*
CC(C)COc1ccc(-c2nnc(-c3ccco3)o2)cc1 | -0.8% | i | i | 10µM*
COc1ccc(CN(CCN2CCOCC2)C(=O)c2cc(F)ccc2C)cc1OC | nt | nt | i | nt
Cc1ccc(-c2nc(Cn3c(SCc4ccc(F)cc4)nc4cccnc43)c(C)o2)cc1 | nt | i | i | 26.3%
COc1cccc(C2CC(c3c(-c4ccccc4)c4cc(Cl)ccc4[nH]c3=O)=NN2S(C)(=O)=O)c1OC (stereo unspecified) | 13.8% | i | 35.5µM* | -2.0%
Nc1[nH]c(=O)nc2nnsc12 | -1.1% | nt | nt | nt
Cc1nc2scc(C)n2c(=O)c1S(=O)(=O)N1CCN(c2ccccc2)CC1 | -46.1% | i | i | -21.2%
Cc1nc(COc2ccccc2Cl)sc1-c1ccnc(N)n1 | 12.5% | i | i | 11.2µM*
O=C1COc2ccccc2N1Cc1ccccc1Cl | 15.0% | i | i | 22.4µM*
Cc1cc(S(=O)(=O)Nc2ccc(-c3ccc(N4CCCCC4)nn3)cc2)c(C)cc1Cl | nt | i | ? | -13.0%
CCOC(=O)N1CCN(C(=O)C[C@H]2C[C@@]3(C(=O)OC)C(=C[C@H](C(C)C)O[C@@H]3C3CC3)N(CCc3ccc(OC)c(OC)c3)C2=O)CC1 | nt | nt | i | nt
COc1cccc(-c2nnc(-c3ccco3)o2)c1 | -11.6% | i | i | 15.8µM*
C=CCn1c(N)c(C(=O)Nc2cccc(C)c2)c2nc3ccccc3nc21 | 7.8% | i | i | 25.1µM*
SMILES | aSyn yeast inh | Abeta yeast res | FUS suppressor | TDP-43 yeast inh
CN(C)c1ccc(/C=C/c2ccnc3ccc(O)cc23)cc1 | 7.9% | nt | nt | nt
Cc1cc(C)cc(-n2c(C)nc3cc(C(=O)O)ccc32)c1 | -1.1% | i | i | 12.6µM*!
COc1ccc(NC(=O)CCn2c(=O)c3cccn3c3ccccc32)cc1 | -1.8% | i | i | 5.4%
Cc1cc(OCc2cccc(S(=O)(=O)N3CCOCC3)c2)ccc1Cl | -0.2% | i | i | 35.5µM*
Cc1ccc2sc(NNC(=O)C3COc4ccccc4O3)nc2c1C (stereo unspecified) | -4.4% | i | i | 7.08µM*
COc1ccc(-c2csc(C(O)c3ccc(F)cc3)n2)cc1 (stereo unspecified) | ? | i | i | 22.4µM*
Cc1cc(C)nc(N(C#N)CCOc2ccccc2)n1 | ? | i | i | 12.6µM*
